The nature of assay [1]: qHTS of pediatric cancer cell lines to identify multiple opportunities for drug repurposing: Primary screen for Rh18 cells (AID 1347102). Further: nearly all actives have a fitted effect of over 65% in size. Further: potency means the concentration at half of the fitted maximal effect. On activity change, negative = cytotoxic: on the % scale 0 is the no-effect control and ±100 the full control effect. The gist of the method:
(§1)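 Cells (500-1,000/well) rested 5 h, then received compounds for 48 h; metabolically active cells were measured by CellTiter-Glo luminescence. Final concentrations spanned up to 46 µM (MIPE, 11-point) or 0.59 nM-46 µM (NPC, 8-point) in primary screens, 11-point in follow-ups.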
Background: qHTS replaces the single test concentration by a dilution series.

Assay [2] is described as follows: qHTS of pediatric cancer cell lines to identify multiple opportunities for drug repurposing: Primary screen for OHS-50 cells (AID 1347103). Further: nearly all actives have a fitted effect of over 40% in size. Further: potency means the concentration at half of the fitted maximal effect.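 On activity change, negative = cytotoxic: plate controls were DMSO neutral control for no effect and bortezomib positive control for full effect.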 The gist of the method: as §1
Assay [3] can be described thus: qHTS of pediatric cancer cell lines to identify multiple opportunities for drug repurposing: Primary screen for RD cells (AID 1347104). Further: nearly all actives have a fitted effect of over 55% in size. Further: potency means the concentration at half of the fitted maximal effect.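 On activity change, negative = cytotoxic: plate controls were DMSO for no effect and bortezomib for full effect.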 The gist of the method:
(§2)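 Primary screen of approved and investigational compounds on cells in growth media at 37 degrees C, 5% CO2. MIPE set at 11-point and NPC set at 8-point dilutions; viability scored by ATP-based luminescence at 48 hours.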

A short description of assay [4]: qHTS of pediatric cancer cell lines to identify multiple opportunities for drug repurposing: Primary screen for MG 63 (6-TG R) cells (AID 1347105). Further: nearly all actives have a fitted effect of over 50% in size. Further: potency means the concentration at half of the fitted maximal effect. On activity change, negative = cytotoxic: on the % scale 0 is the no-effect control and ±100 the full control effect. Put shortly:
as §2

A short description of assay [5]: qHTS of pediatric cancer cell lines to identify multiple opportunities for drug repurposing: Primary screen for Rh30 cells (AID 1347107). Further: series mostly up to about 46 µM; on the % scale 0 is the no-effect control and ±100 the full control effect; nearly all actives have a fitted effect of over 75% in size. The gist of the method: as §1
Assay [6] can be described thus: qHTS of pediatric cancer cell lines to identify multiple opportunities for drug repurposing: Primary screen for Rh41 cells (AID 1347108).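 Further: series mostly up to about 46 µM; luminescence drop marks cytotoxic hits; nearly all actives have a fitted effect of over 70% in size.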 Put shortly: as §2
Assay [7] can be described thus: qHTS of pediatric cancer cell lines to identify multiple opportunities for drug repurposing: Primary screen for control Hh wild type fibroblast cells (AID 1347106).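 Further: series mostly up to about 46 µM; on the % scale 0 is the no-effect control and ±100 the full control effect; a drop in luminescence marks cytotoxicity and a rise apparent proliferation; nearly all actives have a fitted effect of over 55% in size.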 Put shortly: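 Cells (500-1,000/well) in growth media were settled 5 h at 37 degrees C, then given compounds for 48 h. Viability was read as CellTiter-Glo luminescence. Primary runs used MIPE at 11 points (0.78 nM-46 µM) and NPC at 8 points (0.59 nM-46 µM); follow-ups used 11 points.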

Assay [8] can be described thus: qHTS of pediatric cancer cell lines to identify multiple opportunities for drug repurposing: Confirmatory screen for NB1643 cells (AID 1347109).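 Further: plate controls were DMSO for no effect and bortezomib for full effect; nearly all actives have a fitted effect of over 45% in size.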 Put shortly: as §1
Assay [9] in a line: qHTS of pediatric cancer cell lines to identify multiple opportunities for drug repurposing: Confirmatory screen for A673 cells (AID 1347110).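 Further: cells exposed to compound for 48 h before the viability read; plate controls were DMSO neutral control for no effect and bortezomib positive control for full effect; nearly all actives have a fitted effect of over 65% in size.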 Put shortly:
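Cells plated at 500-1,000/well were treated five hours later with multi-point dilutions up to 46 µM final. After two days, CellTiter-Glo was added and luminescence read.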

Assay [10] in a line: qHTS of pediatric cancer cell lines to identify multiple opportunities for drug repurposing: Confirmatory screen for SK-N-MC cells (AID 1347111).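 Further: cells exposed to compound for 48 h before the readout; nearly all actives have a fitted effect of over 70% in size.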 Further: potency means the concentration at half of the fitted maximal effect.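 On activity change, negative = cytotoxic: plate controls were DMSO for no effect and bortezomib for full effect.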 The gist of the method: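 Seed 500-1,000 cells/well; rest 5 h at 37 degrees C. Pin-transfer compounds, 11-point titration. Incubate 48 h. Add CellTiter-Glo, 15 min RT, read luminescence.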

Inconclusive results are not listed. Unmarked numbers belong to inactive results. Calls of active or inactive are those of the source. The call rests on the fitted dose curve; in most records, active means well fitted curve in the direction sought with a large enough effect; inconclusive means small, poorly fitted or top-dose-only effect, or another doubt; inactive means no such curve, though single readings can be large; an effect the other way counts as inactive or inconclusive.

Data on 29 compounds can be found in PubChem BioAssay (NCATS).

As to `C[C@@H]1CCN(C(=O)[C@H](CCCN=C(N)N)NS(=O)(=O)c2cccc3c2NC[C@H](C)C3)[C@@H](C(=O)O)C1`, the Potency entry in [1], in [2], in assay [3], in [4] and in assay [6] was “inactive” in each case. In [5], the compound was classed as inactive.

Regarding `C[C@H]1O[C@@H](n2cc(F)c(=O)[nH]c2=O)[C@H](O)[C@@H]1O`, the Potency entry in [1], in [2], in assay [3], in assay [4] and in assay [6] was “inactive” in each case. For the same compound, in assay [5], the call was inactive.

For the compound `C[C@@H]1C[C@H]2[C@@H]3C[C@H](F)C4=CC(=O)C=C[C@]4(C)[C@@]3(F)[C@@H](O)C[C@]2(C)[C@@]1(O)C(=O)CO`, the Potency result in assay [1], in assay [2], in assay [3], in assay [4], in [6] and in assay [8] was “inactive” in each case. The Potency entry in [9] is “inactive”. Also, the outcome in assay [7] and in assay [5] was inactive. Further, in assay [10], the Potency is 13100 nM (active).

In the case of `CCN(CC)C(=O)Nc1ccc(OCC(O)CNC(C)(C)C)c(C(C)=O)c1` (stereo unspecified), the Potency entry in assay [1], in assay [2], in assay [3] and in assay [4] was “inactive” throughout. Also, the compound was called inactive in assay [5].

In the case of `CCOC(=O)c1ccc(O)cc1`, the Potency entry in [1], in assay [2] and in [3] was “inactive” each time. Also, the call in assay [7] and in assay [5] was inactive.

As to `Cc1cc2nc3c(=O)[nH]c(=O)nc-3n(C[C@H](O)[C@H](O)[C@H](O)CO)c2cc1C`, the Potency result in assay [1], in [2], in assay [3], in assay [4] and in [6] was “inactive” each time. Further, the compound was called inactive in [5].

Consider `CC(=O)OCC(=O)[C@@]1(O)CC[C@H]2[C@@H]3CCC4=CC(=O)CC[C@]4(C)[C@H]3C(=O)C[C@@]21C`, for which the Potency result in assay [1], in assay [2], in assay [3], in [4] and in [6] was “inactive” each time. Also, the call in [5] was inactive.

Turning to `Oc1ccc(C(O)CNCCCCCCNCC(O)c2ccc(O)c(O)c2)cc1O` (stereo unspecified), the Potency result in assay [1], in assay [2], in assay [3], in [4] and in assay [6] was “inactive” each time. Moreover, in assay [5], the outcome was inactive.

Turning to `CCN(CC)C(C)CN1c2ccccc2Sc2ccccc21` (stereo unspecified), the Potency entry in assay [1], in assay [2] and in [3] was “inactive” each time. In addition, the compound was called inactive in assay [7] and in [5].

On to `O=Cc1ccccc1C=O`, for which the Potency result in assay [1], in [2], in assay [3] and in assay [4] was “inactive” each time. Moreover, the compound was called inactive in assay [5].

Take `CCN(CC)CCNC(=O)c1cc(Cl)c(N)cc1OC`: the Potency entry in [1], in assay [2], in [3], in [4], in assay [8] and in assay [9] was “inactive” each time. Further, in assay [10], the Potency entry was “inactive”. For the same compound, the compound was classed as inactive in assay [7] and in [5].

In the case of `CC(=O)CCC(=O)O`, the Potency entry in [1], in [2], in assay [3], in [4] and in [6] was “inactive” each time. The compound was called inactive in [5].

In the case of `CC1(C)CO[C@@H](CC(=O)O)CN1`, the Potency result in assay [1], in assay [2], in assay [3], in [4] and in assay [6] was “inactive” in each case. Moreover, the result in [5] was inactive.

As to `O=C1OC(OC(=O)c2cccnc2Nc2cccc(C(F)(F)F)c2)c2ccccc21` (stereo unspecified), the Potency result in assay [1], in assay [2], in [3], in assay [4] and in assay [6] was “inactive” throughout. The compound was classed as inactive in assay [7] and in assay [5].

Regarding `CC1CC(OC(=O)C(O)c2ccccc2)CC(C)(C)N1C` (stereo unspecified), the Potency entry in assay [1], in assay [2], in assay [3] and in [4] was “inactive” throughout. The compound was called inactive in [5].

As for `Nc1nc2c(ncn2CCC(CO)CO)c(=O)[nH]1`, the Potency entry in [1], in assay [2], in assay [3], in assay [4] and in assay [6] was “inactive” in each case. The compound was classed as inactive in [5].

In the case of `Nc1cc(=O)[nH]c(N)n1`, the Potency entry in assay [1], in assay [2], in [3] and in assay [6] was “inactive” each time. The call in assay [7] and in assay [5] was inactive.

Consider `CN1CCOC(c2ccccc2)c2ccccc2C1` (stereo unspecified), for which the Potency entry in assay [1], in [2], in assay [3], in [4] and in assay [6] was “inactive” throughout. Besides, the compound was classed as inactive in assay [5].

As to `CCOc1nc2cccc(C(=O)O)c2n1Cc1ccc(-c2ccccc2-c2nn[nH]n2)cc1`, the Potency entry in assay [1], in assay [2] and in [3] was “inactive” throughout. Further, the call in assay [7] and in assay [5] was inactive.

Turning to `C[C@@H]1CN(c2c(F)c(F)c3c(=O)c(C(=O)O)cn(C4CC4)c3c2F)C[C@H](C)N1`, the Potency entry in assay [1], in [2], in [3], in [4] and in assay [6] was “inactive” throughout. Moreover, in [5], the compound was called inactive.

As for `OCC(CO)N[C@H]1C[C@](O)(CO)[C@@H](O)[C@H](O)[C@H]1O`, the Potency entry in assay [1], in assay [2], in assay [3], in assay [4] and in assay [6] was “inactive” in each case. Further, in assay [5], the result was inactive.

For the compound `O=C(O)Cc1sc(-c2ccccc2)nc1-c1ccc(Cl)cc1`, the Potency result in [1], in assay [2], in [3] and in assay [6] was “inactive” in each case. For the same compound, the compound was called inactive in assay [7] and in [5].

With `Cn1cc[nH]c1=S`, the Potency entry in assay [1], in assay [2], in assay [3], in [4] and in assay [6] was “inactive” throughout. Further, in [5], the compound was called inactive.

As for `OC[C@H]1O[C@@H](O[C@@H]2[C@@H](CO)O[C@](O)(CO)[C@H]2O)[C@H](O)[C@@H](O)[C@H]1O`, the Potency entry in [1], in [2], in assay [3], in [4] and in assay [6] was “inactive” in each case. Besides, the outcome in [5] was inactive.

For `CC[C@H]1CN2CCc3cc(OC)c(OC)cc3[C@@H]2C[C@@H]1C[C@H]1NCCc2cc(OC)c(OC)cc21`, the Potency is 2110 nM (active) in assay [1], 347 nM (active) in assay [2], 335 nM (active) in [3] and 2110 nM (active) in [4]. The result in assay [5] was inactive.

With `Nc1ccc(S(=O)(=O)Nc2nccs2)cc1`, the Potency result in assay [1], in assay [2], in assay [3] and in assay [4] was “inactive” in each case. Further, the result in [5] was inactive.

For the compound `CC1(C)OC(=O)NC1=O`, the Potency result in assay [1], in assay [2], in assay [3], in [4] and in [6] was “inactive” each time. Also, the outcome in [5] was inactive.

For the compound `O=C1Nc2ccc(Cl)cc2[C@@](C#CC2CC2)(C(F)(F)F)O1`, the Potency result in [1], in assay [3] and in assay [6] was “inactive” each time. Moreover, the Potency in [2] was 27600 nM (active). The result in assay [7] and in assay [5] was inactive.

`C[C@](N)(Cc1ccc(O)cc1)C(=O)O`: the activity change, negative = cytotoxic in assay [1] is 14.1% [at 4.84 µM]; in assay [2], -5.63% [at 6.18 µM]; in assay [4], -28.9% [at 4.84 µM]; in assay [7], 5.39% [at 4.84 µM]; in assay [5], -4.89% [at 4.84 µM]; in assay [6], -37.3% [at 4.84 µM]. Besides, the activity change, negative = cytotoxic was 4.45% [at 5.01 µM] in assay [8] and 6.85% [at 5.01 µM] in [10].
